Structures are written as SMILES. Inconclusive results are not listed. A call without a number means that no potency is given here. Unmarked numbers belong to inactive results. Calls of active or inactive are those of the source. Calls come from the whole dose curve; as a rule, active = well fitted inhibition curve with a large enough effect; inconclusive = small, poorly fitted or top-dose-only effect; inactive = no such curve, though single readings can be large or run the other way.
Potency is the fitted concentration of half-maximal effect.

The nature of the assay: Primary qHTS for inhibitors of nuclear receptor binding SET domain protein 2 (NSD2) in an RCH-ACV wild type WT cells (2C) (AID 1645877). Note: nearly all actives have a fitted effect of over 70% in size. The settings on record: RCH-ACV (leukaemia line) NSD2 WT (2C) viability, CellTiter-Glo, 72 h; series mostly up to 44.9 µM. (In general: Quantitative high-throughput screening tests each substance at several concentrations.)
`O=C(Nc1ccn[nH]1)c1c(F)cccc1F`: the Potency result was “inactive”. On the same count and under the same terms, the result for `C/C(=C\CCC(C)CCO)C(=O)O[C@@H]1[C@@H](O)[C@H](OC2OC=C(C(=O)O)C3CCC(C)(O)C23)O[C@H](CO)[C@H]1O` (some centres undefined) reads “inactive”; that for `C/C(=C\CCC(C)CCO)C(=O)OC1(C)CCC2C(C(=O)O)=COC(OC3OC(CO)C(O)C(O)C3O)C21` (centres undefined), “inactive”.

As to `CC1=CC(=O)C(=C(C)C)CC2C1CCC2(C)O` (centres undefined), the Potency result is “inactive”.

As to `CC1=CC2C(CC1OC1OC(CO)C(O)C(O)C1O)C(C)CC(=O)C2C(C)C` (centres undefined), the Potency entry is “inactive”. As to `CC1(C)CC[C@]2(C(=O)O[C@@H]3O[C@H](CO[C@@H]4O[C@H](CO)[C@@H](O)[C@H](O)[C@H]4O[C@@H]4O[C@H](CO)[C@@H](O)[C@H](O)[C@H]4O)[C@@H](O)[C@H](O[C@@H]4O[C@H](CO)[C@@H](O)[C@H](O)[C@H]4O)[C@H]3O)CC[C@]3(C)C(=CCC4[C@@]5(C)CC[C@@H](O)[C@@](C)(C(=O)O[C@@H]6O[C@H](CO)[C@@H](O)[C@H](O)[C@H]6O)C5CC[C@]43C)[C@@H]2C1` (some centres undefined), the outcome is “inactive [at 9.23 µM]”. For `C=C[C@H]1[C@H](O[C@@H]2O[C@H](CO)[C@@H](O)[C@H](O)[C@H]2O)OC=C(C(=O)OC)[C@H]1CC(=O)O`, the Potency result is “inactive”. Consider `CC(=O)OC1CC2C3(C)CCC(OC(=O)CC(=O)O)C(C)(C)C3CCC2(C)C2(C)CCC(C3(C)CCC(=O)O3)C12` (centres undefined), for which the Potency entry is “inactive”. With `O=C(OC1C=C(CO)C2C(OC3OC(CO)C(O)C(O)C3O)OC=CC12)c1ccc(O)cc1` (centres undefined), the Potency entry was “inactive”. For the compound `COC1C(CO)OC(n2cnc3c(=O)[nH]cnc32)C1O` (centres undefined), the Potency result was “inactive”. The same measure, in the same setting: the result for `CC1(C)C2CC=C(COC3OC(COC4OCC(O)(CO)C4O)C(O)C(O)C3O)C1C2` (centres undefined) reads “inactive”; that for `CC1CCC2(C(=O)O)CCC3(C)C(=CCC4C5(C)CCC(OC(=O)/C=C/c6ccccc6)C(C)(C)C5CCC43C)C2C1C` (centres undefined), “inactive”; that for `CC1(C)C[C@H](O)C[C@@]2(C)OC(=O)C=C12`, “inactive”.

On to `CC1CCC2C(C)(C)[C@@H](O)CC[C@]2(C)C12Cc1c(O)cc3c(c1O2)CN(C(CCC(=O)O)C(=O)O)C3=O` (some centres undefined), for which the Potency result was “inactive”. Turning to `C[C@H](N)C(=O)N[C@@H](Cc1ccc(O)cc1)C(=O)N1CCC[C@H]1C(=O)NCC(=O)N[C@@H](CCCCN)C(=O)N[C@@H](Cc1ccccc1)C(N)=O`, the outcome is “inactive [at 9.23 µM]”. For the compound `C=C(C(=O)O)[C@H]1C[C@]2(C)[C@@H](O)CC[C@]23O[C@H]1C[C@@H]3C`, the Potency result is “inactive”. Take `Nc1nc2c(ncn2[C@@H]2O[C@@H]3COP(=O)(O)O[C@H]3[C@H]2O)c(=O)[nH]1`: the Potency entry was “inactive”. With `CCOC(=O)C(CCc1ccccc1)NC1CSC(c2cccs2)CN(CC(=O)O)C1=O` (centres undefined), the Potency result is “inactive”. Consider `CC1OC(OC2C(OC3C(O[C@H]4CC[C@@]5(C)C(CC[C@]6(C)C5C(=O)C=C5C7CC(C)(C)CC(O)[C@]7(C)CC[C@]56C)C4(C)C)OC(C(=O)O)C(O)C3O)OCC(O)C2O)C(O)C(O)C1O` (some centres undefined), for which the activity change, negative = cell killing was 0.842% [at 9.23 µM]. The same measure, in the same setting: the value for `C[C@@H]1O[C@@H](O[C@H]2[C@H](O[C@H]3CC[C@@]4(C)C(CC[C@]5(C)C4CC=C4[C@@H]6CC(C)(C)CC[C@]6(C(=O)O[C@@H]6OC[C@H](O)[C@H](O)[C@H]6O[C@@H]6O[C@@H](C)[C@H](O[C@@H]7O[C@H](CO)[C@@H](O)[C@H](O)[C@H]7O)[C@H](O)[C@H]6O)[C@H](O)C[C@]45C)C3(C)C)O[C@H](CO)[C@@H](O[C@@H]3OC[C@@H](O)[C@H](O)[C@H]3O)[C@@H]2O)[C@H](O)[C@H](O)[C@H]1O` (some centres undefined) was -15.2% [at 9.23 µM]. Consider `Cc1ccc(C(=O)N(CCCN)C(c2nc3cc(Cl)ccc3c(=O)n2Cc2ccccc2)C(C)C)cc1` (centres undefined), for which the Potency is 7.3 nM (active).

With `CC[C@]1(O)CC2CN(CCc3c([nH]c4ccccc34)[C@@](C(=O)OC)(c3cc4c(cc3OC)N(C=O)[C@H]3[C@@](O)(C(=O)OC)[C@H](OC(C)=O)[C@]5(CC)C=CCN6CC[C@]43[C@@H]65)C2)C1` (some centres undefined), the Potency is 6.4 nM (active). On the same count and under the same terms, the value for `OC[C@H]1O[C@@H](O[C@H]2[C@H](OCc3ccccc3)O[C@H](CO[C@@H]3OC[C@@H](O)[C@H](O)[C@H]3O)[C@@H](O)[C@@H]2O)[C@H](O)[C@@H](O)[C@@H]1O` was “inactive”.

Consider `C[C@@H]1CC[C@@]2(OC1)O[C@H]1C[C@H]3[C@@H]4CC=C5C[C@@H](O)CC[C@]5(C)[C@H]4CC[C@]3(C)[C@H]1[C@@H]2C`, for which the Potency result was “inactive”.

These data come from PubChem BioAssay (NCATS).
